From PubChem
Rows were chosen to be rich in hits. Some 10% of all compounds tested hit in one or more screens of this group.
NIH3T3 tox: kills NIH 3T3 cells; NIH 3T3 viability, CellTiter-Glo ATP luminescence, 48-72 h; AID 1345082; actives 4.3% (n = 94,000); Potency, µM (titrated, usually from 96.7 µM), usual class: inhibitors; note: nearly all actives have a fitted effect of over 55% in size
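NIH 3T3 cells at 400 cells/well received 23 nL of compound by pintool and were incubated 48 or 72 h at 37 °C. Viability was read as ATP-coupled CellTiter-Glo luminescence.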
FLuc inh: blocks purified firefly luciferase enzyme activity | P08659 | purified P. pyralis luciferase, luminescence, biochemical | Potency, µM (doses to about 115 µM), actives largely listed as inhibitors | actives 2.5% (n = 76,000); note: nearly all actives have a fitted effect of over 65% in size
Target sequence (P08659 whole entry, looked up): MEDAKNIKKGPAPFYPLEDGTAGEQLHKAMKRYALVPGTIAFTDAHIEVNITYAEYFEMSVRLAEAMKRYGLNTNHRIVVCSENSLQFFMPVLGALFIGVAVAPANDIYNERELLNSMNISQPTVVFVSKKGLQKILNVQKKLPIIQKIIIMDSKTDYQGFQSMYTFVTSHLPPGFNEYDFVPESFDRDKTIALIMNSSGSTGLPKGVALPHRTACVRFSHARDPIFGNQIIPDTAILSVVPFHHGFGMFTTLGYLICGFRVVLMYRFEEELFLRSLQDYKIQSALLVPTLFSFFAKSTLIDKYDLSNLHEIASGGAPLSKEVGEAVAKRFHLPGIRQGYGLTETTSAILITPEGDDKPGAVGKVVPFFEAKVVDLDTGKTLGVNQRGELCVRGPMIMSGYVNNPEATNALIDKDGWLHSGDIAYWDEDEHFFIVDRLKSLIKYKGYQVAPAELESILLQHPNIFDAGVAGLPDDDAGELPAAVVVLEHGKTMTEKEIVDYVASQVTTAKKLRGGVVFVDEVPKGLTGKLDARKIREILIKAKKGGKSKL
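Purified 10nM P. pyralis luciferase with 10uM D-luciferin and 10uM ATP in 50mM Tris acetate pH 7.5, 10mM Mg acetate, 0.01% Tween-20, 0.05% BSA. qHTS titration; luminescence read by CCD imager.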
GPT2 inhibitor: inhibitors of human GPT2 alanine aminotransferase; Q8TD30; Recombinant GPT2, coupled pyruvate oxidase/HRP Amplex Red fluorescence; Potency, µM (doses to about 57.7 µM), usual class: inhibitors; actives 0.25% (n = 100,000); AID 1671188; note: nearly all actives have a fitted effect of over 60% in size
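Recombinant GPT2 (10ng/uL) with 250uM a-KG and 2mM L-alanine, 30 min at room temperature, in HEPES pH 7.5 buffer. Pyruvate detected by pyruvate oxidase/HRP/Amplex Red fluorescence after 30 min in the dark; AOA (50uM) as positive control.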
HEK293 tox: HEK 293 cell cytotoxicity. actives 6.6% (n = 94,000). Potency, µM (series often up to 115 µM), hits mostly inhibitors. HEK 293 viability, ATP luminescence (CellTiter-Glo), 48-72 h. AID 1345083; note: nearly all actives have a fitted effect of over 60% in size
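HEK 293 cells seeded at 250 cells/well were exposed to compound for 48 or 72 hr at 37 degree Celsius. Viability taken as ATP content by CellTiter-Glo luminescence.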
hNpr1 antagonist: human Npr1 receptor antagonism. P16066. HEK293 hNpr1 GloSensor cGMP, ANP-stimulated luminescence. Potency, µM (top dose mostly 46.3 µM), hits mostly inhibitors. actives 1.6% (n = 76,000). AID 1347048; calls by dose curve; note: nearly all actives have a fitted effect of over 60% in size
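Compound pre-incubated 30 min at room temperature on GloSensor-loaded HEK293 cells stably carrying hNpr1 and the pGS-40F cGMP biosensor. Stimulation uses hNppA at 0.1 nM final; luminescence is taken at baseline and 20 min post-agonist.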
Numbers stand for hits; . = inactive; ? = inconclusive; / = not tested or not shown; ! = not confirmed by another sample; [ ] = dose if it differs, or a comment. Unless noted, calls come from the whole dose curve; as a rule, active = well fitted curve in the direction sought with a large enough effect; inconclusive = small, poorly fitted or top-dose-only effect, or another doubt; inactive = no such curve, though single readings can be large; an effect the other way counts as inactive or inconclusive.

SMILES	NIH3T3 tox	FLuc inh	GPT2 inhibitor	HEK293 tox	hNpr1 antagonist
CNC(=O)N1CCC(OC2CCN(Cc3ccccc3)CC2)CC1	.	.	.	.	.
Cc1ccc(-c2cccc(CN3CCCC3C(=O)NCc3cccc(F)c3)c2)cc1Cl (centres undefined)	?	/	/	45µM	/
CCc1ccccc1S(=O)(=O)N1C[C@@H](F)C[C@H]1C(=O)N1CCc2ccccc2C1	32µM	.	.	?	.
Cc1nn(-c2ccc(C(F)(F)F)cc2)c(C)c1[C@@H]1C=C[C@@H](NC(=O)CCC(=O)O)C1	?	?	.	?	.
O=c1cc(-c2cccnc2)oc2c(-c3ccccc3Oc3ccccc3)nccc12	?	.	.	100µM	.
COCC1CN(C)CC12CCN(Cc1ccsc1)CC2 (centres undefined)	.	.	.	?	.
CC(C)(C)C(=O)N1CCOC[C@H]1c1ncc(-c2ccc(OC(F)(F)F)cc2)[nH]1	?	.	?	?	.
O[C@H]1[C@H](NCc2ccc(-c3ccccc3)cc2)[C@H]2CO[C@H](O2)[C@@H]1Oc1ccccc1	112µM	.	.	89µM	.
CNc1nccc(N2CCC(CC(=O)NC3CCN(Cc4ccccc4)CC3)CC2)n1	35µM	.	.	?	.
Cc1cc2cc(-c3c(C)noc3C)nc(N3CCCC3)c2o1	?	.	.	?	.
Cc1nc(C(=O)N2CCCC(CCc3cccc(C(F)(F)F)c3)C2)c(C)o1 (centres undefined)	?	.	.	25µM	.
COc1ccc(-c2cc(N3CCCN(C(=O)Cc4ccc(C)cc4)CC3)n[nH]2)cc1	?	.	?	?	?
C[C@H]1[C@@H]2[C@@H](O)C([C@H](C)C(=O)NCc3cccs3)CC[C@@]2(C)CC[C@@H]1NC(=O)c1cnccn1 (some centres undefined)	.	.	.	.	.
O=C1NC2(CCN(C(=O)c3ccc4c(c3)OCO4)CC2)COc2ccccc21	.	.	?	.	.
O=C(C[C@@H]1CCNC[C@@H]1Cc1cc(-c2ccccc2)on1)NC1CC1	.	.	.	.	.
COc1cc(-c2cnc3n[nH]c(-c4ccccc4)c3n2)ccn1	?	.	.	?	.
Cc1ccc(Cl)cc1NC(=O)Nc1cccc(-c2ccc(N3CCOCC3)nn2)c1	.	1µM	.	?	.
COCC(=O)N[C@@H]1C=C[C@@H](c2c(C)nn(-c3ccc(C(C)(C)C)cc3)c2C)C1	22µM	?	.	40µM	.
Cc1ccc(NC(=O)Cn2c(-c3cnccn3)nc(C)c(C)c2=O)cc1Cl	?	.	.	?	.
COc1ccc(-c2cc(-c3c(C)noc3C)c3cncn3c2)cn1	50.1µM	.	.	?	.
COc1ccc(CN2CC(CNc3ccccc3)C3(C2)CN(c2ccccc2)C3)cc1O (centres undefined)	28µM	.	?	40µM	.
Cc1nn(-c2ccccc2)c2c1C(C1CC1)N(C1CN(C(=O)c3ccncc3)C1)C2=O (centres undefined)	.	/	/	.	/
CC1=C(C(=O)NCC2Cn3cccc3C(=O)N2Cc2ccccc2)C2(CCCCC2)OC1=O (centres undefined)	.	.	.	.	.
CCOCC1(C)COc2ccc(C(=O)Nc3ccc(OC)nc3)cc2N1 (centres undefined)	?	?	.	?	.
CCn1nccc1C(=O)N1CCCC(n2cc(-c3nc(-c4ccccc4)no3)nn2)C1 (centres undefined)	.	?	.	?	12.6µM
SMILES	NIH3T3 tox	FLuc inh	GPT2 inhibitor	HEK293 tox	hNpr1 antagonist
COc1ccc(OC)c(NC(=O)Nc2cccc(-c3ccc(N4CCCCC4)nn3)c2)c1	.	0.251µM	.	?	12.6µM
Cc1ccc2nc(NC(=O)Cn3nc4c(cc3=O)CCCCC4)sc2c1	.	35µM	.	?	.
C1=CC[C@H]2CN(c3nccc(-c4ccccn4)n3)C[C@H]2C1	?	.	.	45µM	.
O[C@H]1[C@H](NCc2ccc(-c3ccccc3)cc2)[C@H]2CO[C@H](O2)[C@@H]1Sc1ccccc1	63µM	.	.	40µM	?
CC(C)c1nc2c(c(-c3ccc(Cl)cc3)n1)CCN(C(=O)c1ccc(C(F)(F)F)cc1)CC2	?	/	.	?	/
CC(=O)N1CC(N2C(=O)c3c(c(C)nn3-c3ccccc3)C2C)C1 (centres undefined)	?	/	/	.	/
COCc1cn([C@H]2CO[C@H]3[C@@H]2OC[C@H]3OC(=O)Nc2cccc(C(F)(F)F)c2)nn1	?	.	.	79.4µM	.
O=C(C1CCCCC1)N1CCC2(CC1)CC(N(Cc1ccc(F)cc1)C1CC1)CCO2 (centres undefined)	?	.	.	45µM	.
OCC1(Cc2ccc(F)cc2F)CCCN(c2cnc3ccccc3n2)C1 (centres undefined)	?	.	.[11.5 µM]	40µM	?
COc1ccccc1C(C)N(C)C(=O)c1csc2nc(-c3ccccc3C)cn12 (centres undefined)	?	?	.	35µM	.
O=C(Cc1ccc(N(Cc2ccc(F)cc2)C(=O)c2ccco2)cc1)NCc1ccc(F)cc1	39.8µM	.	.	25.1µM	.
O=C(Nc1ccc(Cl)cc1)N1CCc2nc(C3CC3)nc(-c3ccc(Cl)cc3)c2C1	?	.	.	28µM	.
Cc1ccc(-c2cc(-c3ccncc3)c3cncn3c2)cn1	?	.	.	?	.
CC1(C)[C@H](Cc2cc(CC3CCCCC3)on2)C[C@@H]1NC(=O)c1ccccc1	56µM	.	.	32µM	?
COc1ccccc1Nc1ccnc(N2CCCC(C(=O)NCCCc3ccccc3)C2)n1 (centres undefined)	?	/	.	50.1µM	/
COc1ccccc1OCc1cc(C(=O)NCc2cccc(C)c2)n[nH]1	.	.	.	?	.
CCc1[nH]c2ccc(CNC(=O)c3coc(CN4CCOCC4)c3)cc2c1C	.	31.6µM	.	.	.
COc1cccc(CC2(CO)CCCN(c3nnnn3-c3ccccc3)C2)c1 (centres undefined)	?	.	.	?	.
Cc1ccc(C(=O)N2Cc3ccccc3OC3(CCN(C(C)C)CC3)C2)cn1	.	/	.	.	/
O=C(Cc1cccc(Cl)c1)NCCNC(=O)c1cccc(-c2ccc(C(F)(F)F)cc2)c1	.	/	.	?	/
COc1ccc(C2(C(=O)N3CCCC(c4nc(-c5cccnc5)no4)CCNC(=O)CC3)CC2)cc1 (centres undefined)	.	.	.	.	.
Cc1ccc(Nc2ccnc(N3CCC(NC(=O)c4ccc(C(F)(F)F)cc4)CC3)n2)cc1	12.6µM	/	.	?	/
O=C(C1CCCN1C(=O)NC1CCCC1)N1CCC(N2Cc3cccn3C2=O)CC1 (centres undefined)	.	/	.	.	/
CCn1cc(CN2CCCC23CCN(c2ccc(C(F)(F)F)cn2)CC3)c(C)n1	?	.	.[11.5 µM]	?	.
CN(C)C(=O)c1ccnc(-c2nnc3ccc(NC4CCCCC4)nn23)c1	?	.	.	.	.
CC(=O)N1CCN(C(=O)C[C@@H]2C[C@@H](C(C)C)[C@H](CNC(=O)c3cncnc3)C=C2C)CC1	.	.	.	.	.
O=C(c1ccccc1Cl)N1CCC(C(=O)N2CCCC(c3nc4ncccc4[nH]3)C2)CC1 (centres undefined)	.	/	.	.	/
